Results filed as inconclusive are left out. Calls of active or inactive are those of the source. Calls come from the whole dose curve; as a rule, active = well fitted cell-killing curve with a large enough effect; inconclusive = small, poorly fitted or top-dose-only effect, or effect the other way; inactive = flat fitted curve, though single readings scatter.
Columns and labels:
Test in all cases: Primary qHTS to identify gynecologic anti-cancer compounds using libraries of approved drugs and bioactive compounds (AID 1345084); note: nearly all actives have a fitted effect of over 55% in size
[1] = system: C33A; details: Gynecologic cancer cell panel viability, ATPlite luminescence, 48 h; series mostly up to 57.5 µM
Outline: (§1)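 Cytotoxicity screen measuring ATP content by luciferase luminescence. Each compound is applied at five concentrations for 48 h at 37 C with 5% CO2.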

[2] = system: CAOV3; details: Gynecologic cancer cell panel viability, ATPlite luminescence, 48 h; series mostly up to 57.5 µM
Outline: as §1

[3] = system: CASKI; details: Gynecologic cancer cell panel viability, ATPlite luminescence, 48 h; series mostly up to 57.5 µM
Outline: as §1

[4] = system: Es-2; details: Gynecologic cancer cell panel viability, ATPlite luminescence, 48 h; series mostly up to 57.5 µM
Outline: as §1

[5] = system: HeLa; details: Gynecologic cancer cell panel viability, ATPlite luminescence, 48 h; series mostly up to 57.5 µM
Outline: as §1

[6] = system: Hek293T; details: Gynecologic cancer cell panel viability, ATPlite luminescence, 48 h, control line for the selectivity index; series mostly up to 57.5 µM
Outline: as §1

[7] = system: JEG-3; details: Gynecologic cancer cell panel viability, ATPlite luminescence, 48 h; series mostly up to 57.5 µM
Outline: as §1

[8] = system: OV90; details: Gynecologic cancer cell panel viability, ATPlite luminescence, 48 h; series mostly up to 57.5 µM
Outline: as §1

[9] = system: PA-1; details: Gynecologic cancer cell panel viability, ATPlite luminescence, 48 h; series mostly up to 57.5 µM
Outline: as §1

[10] = system: SKOV3; details: Gynecologic cancer cell panel viability, ATPlite luminescence, 48 h; series mostly up to 57.5 µM
Outline: as §1

[11] = system: Tov-21-G; details: Gynecologic cancer cell panel viability, ATPlite luminescence, 48 h; series mostly up to 57.5 µM
Outline: as §1

[12] = system: Tov112D; details: Gynecologic cancer cell panel viability, ATPlite luminescence, 48 h; series mostly up to 57.5 µM
Outline: as §1
% is set by controls: 0 for no effect and ±100 for the full control effect.

CC(C)CCC1(O)C(=O)C(C)(C)C(O[C@@H]2O[C@H](CO)[C@@H](O)[C@H](O)[C@H]2O)C(C)(C)C1O (stereo not given in full)
inactive: Potency [1] | Potency [2] | Potency [3] | Potency [4] | Potency [5] | Potency [6] | Potency [7] | Potency [8] | Potency [9] | Potency [10] | Potency [11] | Potency [12]

CC(C)=C/C=C\[C@H](C)[C@H]1CC[C@]2(C)C[C@@H]3C(C)=CC(=O)C3/C(CO)=C\C[C@@H]12 (stereo not given in full)
inactive: Potency [1] | Potency [2] | Potency [3] | Potency [4] | Potency [5] | Potency [6] | Potency [7] | Potency [8] | Potency [9] | Potency [10] | Potency [11] | Potency [12]

CC1CC[C@]2(C(=O)O)CC[C@]3(C(=O)O)C(=CCC4[C@@]5(C)CC[C@H](O[C@@H]6O[C@H](CO)[C@@H](O)[C@H](O)[C@H]6O)C(C)(C)C5CC[C@]43C)C2C1C (stereo not given in full)
inactive: Potency [1] | Potency [2] | Potency [3] | Potency [4] | Potency [5] | Potency [6] | Potency [7] | Potency [8] | Potency [9] | Potency [10] | Potency [11] | Potency [12]

O=C(CC(c1ccccc1)c1ccccc1)N1CCN(C(c2ccccc2)c2ccccc2)CC1
inactive: Potency [1] | Potency [2] | Potency [3] | Potency [4] | Potency [5] | Potency [6] | Potency [7] | Potency [8] | Potency [9] | Potency [10] | Potency [11] | Potency [12]

CC1OC(O[C@H]2CC[C@@]3(C)C(CC[C@]4(C)C3CC=C3C5CC(C)(C)CC[C@]5(C(=O)OC5OC(CO)C(OC6OC(COC7OCC(O)C(O)C7O)C(O)C(O)C6O)C(O)C5O)CC[C@]34C)C2(C)C)C(O)C(O)C1OC1OCC(OC2OCC(O)C(O)C2O)C(O)C1O (stereo not given in full)
inactive: activity change, negative = cytotoxicity [1] 24.4% [at 6.55 µM] | activity change, negative = cytotoxicity [2] 3.53% [at 6.55 µM] | activity change, negative = cytotoxicity [3] -2% [at 6.55 µM] | activity change, negative = cytotoxicity [4] 0.974% [at 6.55 µM] | activity change, negative = cytotoxicity [5] -5.59% [at 6.55 µM] | activity change, negative = cytotoxicity [6] 2.21% [at 6.55 µM] | activity change, negative = cytotoxicity [7] 7.58% [at 6.55 µM] | activity change, negative = cytotoxicity [8] 5.67% [at 6.55 µM] | activity change, negative = cytotoxicity [9] -4.41% [at 6.55 µM] | activity change, negative = cytotoxicity [10] 5.68% [at 6.55 µM] | activity change, negative = cytotoxicity [11] -0.908% [at 6.55 µM] | activity change, negative = cytotoxicity [12] -13.2% [at 6.55 µM]

COc1cc2occc2c(O[C@@H]2O[C@H](CO)[C@@H](O)[C@H](O)[C@H]2O)c1CCC(=O)O
inactive: Potency [1] | Potency [2] | Potency [3] | Potency [4] | Potency [5] | Potency [6] | Potency [7] | Potency [8] | Potency [9] | Potency [10] | Potency [11] | Potency [12]

COC(=O)CC1CC(c2ccc(O)cc2)=NO1 (stereo not given)
inactive: Potency [1] | Potency [2] | Potency [3] | Potency [4] | Potency [5] | Potency [6] | Potency [7] | Potency [8] | Potency [9] | Potency [10] | Potency [11] | Potency [12]

C[C@H](Nc1ncnc2nc[nH]c12)c1cc2ccc(F)cc2nc1-c1ccccn1
inactive: Potency [1] | Potency [2] | Potency [3] | Potency [4] | Potency [5] | Potency [6] | Potency [7] | Potency [8] | Potency [9] | Potency [10] | Potency [11] | Potency [12]

C/C=C1\[C@H](O[C@@H]2O[C@H](CO)[C@@H](O)[C@H](O)[C@H]2O)OC=C(C(=O)OC)[C@H]1CC(=O)OC[C@H]1O[C@@H](OCCc2ccc(O)cc2)[C@H](O)[C@@H](O)[C@@H]1O
inactive: Potency [1] | Potency [2] | Potency [3] | Potency [4] | Potency [5] | Potency [6] | Potency [7] | Potency [8] | Potency [9] | Potency [10] | Potency [11] | Potency [12]

OC[C@H]1O[C@@H](OC(CCCCc2ccc(O)cc2)CCc2ccc(O)cc2)[C@H](O)[C@@H](O)[C@@H]1O (stereo not given in full)
inactive: Potency [1] | Potency [2] | Potency [3] | Potency [4] | Potency [5] | Potency [6] | Potency [7] | Potency [8] | Potency [9] | Potency [10] | Potency [11] | Potency [12]

CC1=CC(=O)C(=C(C)C)CC2C1CCC2(C)O (stereo not given)
inactive: Potency [1] | Potency [2] | Potency [3] | Potency [4] | Potency [5] | Potency [6] | Potency [7] | Potency [8] | Potency [9] | Potency [10] | Potency [11] | Potency [12]

CC1(C)CCC2(C(=O)OC3OC(CO)C(O)C(O)C3O)CCC3(C)C(=CCC4C5(C)CCC(OC6OC(C(=O)O)C(OC7OC(CO)C(O)C(O)C7O)C(OC7OC(CO)C(O)C(O)C7O)C6O)C(C)(C)C5CCC43C)C2C1 (stereo not given)
inactive: activity change, negative = cytotoxicity [1] -2.64% [at 11.6 µM] | activity change, negative = cytotoxicity [2] 3.96% [at 11.6 µM] | activity change, negative = cytotoxicity [3] 5.46% [at 11.6 µM] | activity change, negative = cytotoxicity [4] -0.153% [at 11.6 µM] | activity change, negative = cytotoxicity [5] 10.1% [at 11.6 µM] | activity change, negative = cytotoxicity [6] -1.3% [at 11.6 µM] | activity change, negative = cytotoxicity [7] -1.35% [at 11.6 µM] | activity change, negative = cytotoxicity [8] 3.02% [at 11.6 µM] | activity change, negative = cytotoxicity [9] 16.1% [at 11.6 µM] | activity change, negative = cytotoxicity [10] 13.2% [at 11.6 µM] | activity change, negative = cytotoxicity [11] 1.15% [at 11.6 µM] | activity change, negative = cytotoxicity [12] 6% [at 11.6 µM]

CC(=O)c1cc2c(cc1O)OC(C)(C)C=C2
inactive: Potency [1] | Potency [2] | Potency [3] | Potency [4] | Potency [5] | Potency [6] | Potency [7] | Potency [8] | Potency [9] | Potency [10] | Potency [11] | Potency [12]

CC(=O)CCC1=C(C)C(O[C@@H]2O[C@H](CO)[C@@H](O)[C@H](O)[C@H]2O)C(O)CC1(C)C (stereo not given in full)
inactive: Potency [1] | Potency [2] | Potency [3] | Potency [4] | Potency [5] | Potency [6] | Potency [7] | Potency [8] | Potency [9] | Potency [10] | Potency [11] | Potency [12]

COc1cc(O)c2c(c1)C1=CC(O)C(O)CC1(C)OC2=O (stereo not given)
inactive: Potency [1] | Potency [2] | Potency [3] | Potency [4] | Potency [5] | Potency [6] | Potency [7] | Potency [8] | Potency [9] | Potency [10] | Potency [11] | Potency [12]
